Assay outcomes: PubChem BioAssay, The Scripps Research Institute Molecular Screening Center
TEAD-YAP inh = TEAD-YAP interaction inhibition; HEK-TIYL cells, TEAD-Gal4/YAP UAS-luciferase luminescence; inhibition, % at 9.12 µM; actives 1.4% (n = 640,000); AID 1259422; in the data active = inhibition above about 32%;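 also: 0% = median of test compound wells and 100% = reference inhibitor wells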
FBW7 activator = activators of human E3 ligase FBW7; AlphaScreen FBW7–phospho-cyclin E peptide binding, activator screen; normalized activity (activation), % at 26.1 µM; actives 0.13% (n = 650,000); in the data active = normalized activity above about 1.9%;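 also: purified mutant Fbw7 with reduced substrate affinity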
MITF inh = blocks human microphthalmia-associated transcription factor; O75030; AlphaScreen MITF homodimerization, bead proximity signal; inhibition, % at 2.6 µM; actives 0.91% (n = 650,000); AID 1259374; in the data active = inhibition above about 50%;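 also: 0% = vehicle wells with protein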
GPR151 activ = activates the human receptor GPR151. PathHunter beta-arrestin GPR151 cells, luminescence. activation, % at 11.2 µM. actives 1% (n = 650,000); in the data active = activation above about 4.9%;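 also: 0% = median of compound wells and 100% = cells with positive control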
Target sequence (Q8TDV0 whole entry, looked up): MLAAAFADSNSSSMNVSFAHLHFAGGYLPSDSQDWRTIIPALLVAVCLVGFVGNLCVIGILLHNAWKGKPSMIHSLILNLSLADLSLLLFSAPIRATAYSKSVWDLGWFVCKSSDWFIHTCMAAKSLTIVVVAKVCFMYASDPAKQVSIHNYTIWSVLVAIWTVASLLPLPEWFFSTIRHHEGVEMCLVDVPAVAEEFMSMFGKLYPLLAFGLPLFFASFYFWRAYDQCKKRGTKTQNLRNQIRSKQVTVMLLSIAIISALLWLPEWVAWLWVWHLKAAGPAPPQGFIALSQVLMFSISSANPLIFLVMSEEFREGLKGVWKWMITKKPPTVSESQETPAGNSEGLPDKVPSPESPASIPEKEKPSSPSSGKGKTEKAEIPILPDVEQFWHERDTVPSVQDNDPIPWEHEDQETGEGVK
* marks the source's active call; other numbers are inactive results. This is a sample that favours compounds with a hit; in the whole collection about 3.5% have one here.

SMILES	TEAD-YAP inh	FBW7 activator	MITF inh	GPR151 activ
Cc1ccc(S(=O)(=O)N2CCCCC2CC(=O)Nc2nccs2)cc1 (stereo not drawn)	4.3	0.2	-6.6	3.7
Cc1ccc(Cn2nnc3c(=O)[nH]c(C4CCN(C(=O)c5ccco5)CC4)nc32)cc1	6.5	0.2	24.5	0.9
CC(Oc1cccc2ccccc12)C(=O)N/N=C/c1cccc([N+](=O)[O-])c1 (stereo not drawn)	-0.1	0.0	1.3	-0.6
Cc1ccc(NC(=O)CSc2nc3ccsc3c(=O)n2Cc2ccccc2)cc1	-8.4	-0.2	-10.5	-0.7
Cc1cc(N/N=C/c2ccc(O)c(C)c2O)nc(-c2ccccc2O)n1	42.3*	0.2	-1.9	0.4
COc1cc(C(=O)N/N=C/c2ccc(OC)c(OC)c2C(=O)O)cc(OC)c1OC	66.8*	0.1	-4.8	1.0
Cc1nc2cc(N3CCN(C)CC3)c(NC(=O)C3CC3)cc2c(=O)n1Cc1ccccc1	34.3*	0.1	2.9	0.1
Nc1nc(Nc2ccccc2)cc(Nc2ccc(N3CCOCC3)cc2)n1	15.0	-0.2	5.1	-1.7
COc1ccc(-c2n[nH]c(=S)n2Cc2ccco2)cc1OC	-6.9	-0.1	-13.2	1.4
CCC(C(=O)O)N1C(=O)/C(=C/c2cccs2)SC1=S (stereo not drawn)	4.4	-0.2	1.0	-1.2
Cc1ccc(CC(=O)Nc2nc(-c3ccncc3)cs2)c(C)c1	-4.2	0.1	10.1	0.1
O=C(NC1CCCCCC1)c1n[nH]c(=O)c2ccccc12	-3.8	0.3	11.6	-1.2
CC(=O)O[C@@H]1[C@@H](O)CN[C@@H]1Cc1ccccc1	101.2*	-0.1	-1.7	-2.5
CN1[C@@H](C(=O)Nc2ccc(Cl)c(Cl)c2)C[C@@H](c2ccco2)NS1(=O)=O	1.7	0.0	-0.1	0.9
CNC(=O)c1ccccc1Nc1cc(Nc2ccc3[nH]cc(C(=O)C(=O)N(C)C)c3c2)ncc1C(F)(F)F	50.6*	0.2	19.3	-0.9
COc1cc(Cl)cc(/C=N\NC(=O)C2COc3cc4ccccc4cc3O2)c1O (stereo not drawn)	52.7*	-0.3	-10.3	-0.9
COc1ccc(-c2cc(N)n(S(=O)(=O)c3ccc([N+](=O)[O-])cc3)n2)cc1OC	-6.9	-0.4	8.5	0.2
CCC1=NN2C(=N)/C(=C\c3ccc(SCc4ccco4)o3)C(=O)N=C2S1	-0.9	-0.6	85.7*	-0.4
Cc1nnc(NC(=O)C(C)N2CCN(C)CC2)s1 (stereo not drawn)	4.3	0.0	-3.2	1.4
CCc1ccccc1NC1C=CS(=O)(=O)C1 (stereo not drawn)	33.7*	0.2	14.1	0.7
COc1ccc(-c2nc(N3CCC(C)CC3)c3ccccc3n2)cc1OC	-1.1	0.0	0.0	0.7
CCOc1ccc(/C=N\NC(=O)c2ccccn2)cc1	36.4*	0.0	18.0	-6.3
Cc1ccccc1CN1CCN(C(=O)c2ccccc2)CC1	1.6	0.1	36.8	-0.6
Cc1cc(C)n(CCNC(=O)Nc2cccs2)n1	7.6	-0.2	15.1	0.2
CCOC(=O)C(=CNc1sc2c(c1C(=O)OC)CCCC2)C(=O)OCC	-1.4	-0.1	-3.1	-1.0
SMILES	TEAD-YAP inh	FBW7 activator	MITF inh	GPR151 activ
COc1ccc(C(=O)Nc2nc3c(cc4c5c(cccc53)CC4)s2)cc1OC	-3.1	2.0*	17.4	-0.6
Cc1oc2cc(OS(C)(=O)=O)ccc2c(=O)c1-c1ccc(Br)cc1	34.0*	0.0	0.8	3.2
O=Cc1ccc(OCc2cccc(C(=O)O)c2)c(Cl)c1	87.8*	0.1	2.9	-7.7
NC(=O)c1ccc(NC(=O)CSc2nnc(-c3ccco3)n2N)cc1	4.4	-0.1	0.2	1.7
O=C(CSc1ccc(-c2ccc(-n3ccnc3)cc2)nn1)N1CCc2ccccc21	-16.6	2.3*	-35.4	-1.1
Cc1cc(C)c(S(=O)(=O)Nc2ccc(Cl)c(Cl)c2)c(C)c1	2.8	0.0	11.5	-0.5
COc1ccccc1/C=N/NC(=O)c1[nH]nc(-c2ccccc2)c1C	-59.2	0.0	10.4	-1.8
COc1ccc(COC(=O)C2=C(C)NC3=C(C(=O)CC(C)(C)C3)C2c2ccccc2)cc1 (stereo not drawn)	6.9	2.6*	14.4	0.2
CC1=CC2=NC(=O)/C(=C\c3ccc([N+](=O)[O-])o3)C(=N)N2O1	4.1	-0.1	65.4*	0.9
COc1cc(OC)c(CN2CCCCC2CO)cc1Br (stereo not drawn)	-4.3	0.2	11.4	0.7
O=C(O)c1ccc(NC2=C/C(=N/S(=O)(=O)c3cccs3)c3ccccc3C2=O)cc1	-10.7	-0.4	7.0	-2.4
COc1cc(Nc2nc(Cl)ncc2C)cc(OC)c1OC	5.6	0.1	9.7	1.0
Cc1ncn(-c2ccc(Nc3nccc(-c4ccc(C#N)c(NC(C)C)c4)n3)cc2)n1	47.8*	0.0	0.7	0.3
CCOc1ccc(-n2nc3ccc(NC(=O)c4ccc(-c5ccccc5)o4)cc3n2)cc1	-5.6	0.0	-8.1	0.2
CC(=O)Oc1ccccc1C(=O)Nc1cccc(C(F)(F)F)c1	65.0*	0.1	20.3	-0.6
CNC(=O)c1ccccc1Nc1cc(NC(=O)Cc2ccc(F)cc2)ncc1C(F)(F)F	72.1*	0.3	-7.2	-0.4
CCN1/C(=C/c2ccc3cc(NC(C)=O)ccc3[n+]2CC)Sc2cc(C)ccc21	15.2	0.0	25.0	-0.2
COc1ccc(C(=O)N2CCN(c3ccc([N+](=O)[O-])c(NCCc4ccc(OC)c(OC)c4)c3)CC2)cc1Cl	58.7*	-0.2	-0.9	-1.6
COc1cccc(NC(=O)c2ccc(C)cc2)c1	61.6*	0.0	5.8	-9.6
N#Cc1ccc(OCCOC(=O)Cn2cnnn2)cc1	2.5	0.0	1.7	-0.4
CNC(=O)c1cccnc1Nc1cc(NC(=O)Cc2ccc(OC)cc2)ncc1C(F)(F)F	69.7*	-0.2	-9.5	2.7
COc1ccccc1C(=O)Nc1cccc(N2CCC(NCCc3cnccn3)CC2)c1	20.4	0.0	7.6	-0.1
CC(=O)c1c(C)[nH]c(C(=O)OCC(=O)Nc2cccc(Cl)c2)c1C	43.9*	0.1	7.1	-0.8
CC(C)c1nnc(NC(=O)c2ncoc2-c2cccc(F)c2)s1	-2.7	-0.2	-3.2	-0.5
CN1CCN(Cc2c(O)ccc3c(=O)c(Oc4ccc(C(C)(C)C)cc4)c(C(F)(F)F)oc23)CC1	34.0*	0.9	2.9	-1.0
COc1ccccc1N1C(=O)c2ccc(C(=O)OCC(=O)c3ccc(C)c([N+](=O)[O-])c3)cc2C1=O	-3.3	-0.1	-5.0	0.1
Cc1cc(C(=O)COC(=O)c2n[nH]c3ccccc23)c(C)n1Cc1cccs1	74.2*	-0.2	-13.6	0.6
COC(=O)C1=C(C)NC2=C(C(=O)CC(c3ccc(OC)cc3)C2)C1c1ccc(OC)c(Br)c1 (stereo not drawn)	6.8	0.0	-15.0	-0.3
COC(=O)c1ccc(Cl)c(NS(=O)(=O)c2ccc(C)cc2)c1	56.8*	0.7	12.4	-1.7
